The values below come from PubChem BioAssay (NCATS).

Values joined by “and” are separate entries in the source; they are usually repeats but may differ in a detail not shown here. Equal entries are not always repeated. A number with no mark means an inactive call. Results filed as inconclusive are left out. Active and inactive are the calls of the source. The call rests on the fitted dose curve; in most records, active means well fitted curve in the direction sought with a large enough effect; inconclusive means small, poorly fitted or top-dose-only effect, or another doubt; inactive means no such curve, though single readings can be large; an effect the other way counts as inactive or inconclusive.

Assay [1] in a line: Primary qHTS for inhibitors of nuclear receptor binding SET domain protein 2 (NSD2) in an RCH-ACV wild type WT cells (2C) (AID 1645877). Further: nearly all actives have a fitted effect of over 70% in size. Further: potency means the concentration at half of the fitted maximal effect. On activity change, negative = cell killing: on the % scale 0 is the no-effect control and ±100 the full control effect.
Assay [2] has as its target Glutathione peroxidase 1 (Homo sapiens) (UniProt P07203). In words: Primary qHTS Assay for Inhibitors of Recombinant Selenoprotein Glutathione Peroxidase 1 (GPX1) (AID 1845191). Further: nearly all actives have a fitted effect of over 65% in size. On activity, negative = inhibition: on the % scale 0 is the no-effect control and ±100 the full control effect. The method in brief:
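GR-coupled readout: NADPH consumption tracked by fluorescence, ex 340/em 450 nm, at t=0 and after 15 min at RT. Final mix 10 nM GPX1, 1 mM GSH, 0.5 mM CHP, 0.5 mM NADPH, 100 nM GR, 0.01% BSA, following 30 min enzyme–compound preincubation.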
Background: Quantitative high-throughput screening tests each substance at several concentrations.

The target in assay [3] is Phospholipid hydroperoxide glutathione peroxidase GPX4 (Homo sapiens) (UniProt P36969). Put plainly: Primary qHTS Assay for Inhibitors of Recombinant Selenoprotein Glutathione Peroxidase 4 (GPX4) (AID 1845192). Further: nearly all actives have a fitted effect of over 65% in size. A digest of the protocol: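 Steps: GPX4 plus compound, 30 min RT; add GR/GSH/NADPH master mix; start with cumene hydroperoxide; read 340/450 nm fluorescence at 0 and 15 min. Finals were 200 nM GPX4, 1 mM GSH, 0.5 mM CHP, 0.5 mM NADPH, 100 nM GR.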

Assay [4] deals with Luciferin 4-monooxygenase (Photinus pyralis) (UniProt P08659). Put plainly: Primary firefly luciferase (FLuc) qHTS assay for identification of artifact compounds. (AID 1845220). Further: nearly all actives have a fitted effect of over 60% in size. A digest of the protocol: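 Titrated compounds were incubated 15 min at RT, protected from light, with luciferin and ATP at 10 uM; reaction started with 10 nM FLuc, luminescence imaged at 5 min, and concentration-response fitted by Hill equation.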

Assay [5] can be described thus: Primary fluorescence-based thiol-reactive (MSTI) qHTS assay for identification of artifact compounds. (AID 1845221). Further: nearly all actives have a fitted effect of over 65% in size. Further: potency means the concentration at half of the fitted maximal effect.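 On activity change, negative = thiol reactive: series mostly up to about 54 µM; thiol-reactive compounds lower the probe fluorescence signal.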 A digest of the protocol:
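Reactivity toward the thiol probe MSTI (4 uM) is scored by fluorescence at Ex/Em 525/598 nm after 1 h at room temperature. Acetyl-MSTI and MSTI define the activity scale.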

Assay [6] concerns Nanoluciferase (engineered Oplophorus gracilirostris luciferase). Put plainly: Primary Nanoluciferase (NLuc) qHTS assay for identification of artifact compounds. (AID 1845222).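 Further: NLuc secreted into diluted conditioned medium of S16 cells; series mostly up to about 54 µM; 0% = DMSO and -100% = no enzyme.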 A digest of the protocol:
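qHTS format, against NLuc in S16 cell-conditioned medium. Nano-Glo substrate 1:100 was added after 15 min at room temperature. Luminescence was taken after a further 5 min.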

Chain of Phospholipid hydroperoxide glutathione peroxidase GPX4 (Homo sapiens) (P36969 whole entry, looked up): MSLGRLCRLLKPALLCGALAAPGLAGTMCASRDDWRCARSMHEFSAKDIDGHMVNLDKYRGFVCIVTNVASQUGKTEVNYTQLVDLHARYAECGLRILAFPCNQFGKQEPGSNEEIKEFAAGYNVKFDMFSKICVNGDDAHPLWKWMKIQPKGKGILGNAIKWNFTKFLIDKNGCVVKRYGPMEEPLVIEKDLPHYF
Chain of Glutathione peroxidase 1 (Homo sapiens) (P07203 whole entry, looked up): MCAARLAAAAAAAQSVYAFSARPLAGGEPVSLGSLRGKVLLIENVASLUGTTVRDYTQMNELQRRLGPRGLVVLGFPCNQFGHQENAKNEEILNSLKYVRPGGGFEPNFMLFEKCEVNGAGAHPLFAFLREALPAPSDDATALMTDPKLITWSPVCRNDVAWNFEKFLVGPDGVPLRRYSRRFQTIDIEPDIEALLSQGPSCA

On to `O=C(O)[C@@H]1C[C@H]2C[C@@H](CCc3nn[nH]n3)CC[C@H]2CN1`, for which the Potency result in assay [1], in assay [2], in assay [3], in assay [4], in assay [5] and in assay [6] was “inactive” each time.
Consider `CC(=O)O[C@H]1[C@@H](O)[C@H](O[C@H]2[C@@H]3C=CO[C@@H](O[C@H]4O[C@@H](CO)[C@H](O)[C@@H](O)[C@@H]4O)[C@@H]3[C@@]3(CO)O[C@@H]23)O[C@@H](C)[C@@H]1OC(=O)/C=C/c1ccccc1`, for which the Potency result in assay [1], in assay [2], in assay [3], in assay [4] and in assay [6] was “inactive” each time. The Potency in assay [5] was 7930 nM (active).
For the compound `C=CC(C)(C)c1[nH]c2ccccc2c1C[C@@H]1NC(=O)[C@H](Cc2c[nH]c3ccccc23)NC1=O`, the Potency entry in assay [1], in assay [2], in assay [3], in assay [4] and in assay [6] was “inactive” throughout. Further, in assay [5], the Potency is 2320 nM (active).
As for `CC1CCC23COC(=O)C2=CC(O)CC3C1(C)CCC1=CC(O)OC1=O` (stereo unspecified), the Potency result in assay [1], in assay [2], in assay [3], in assay [4] and in assay [6] was “inactive” each time. Moreover, the Potency in assay [5] is 3290 nM (active).
Regarding `CC(=O)OC[C@H]1O[C@H](O[C@]2(CO)O[C@H](CO)[C@@H](OC(=O)/C=C/c3ccccc3)[C@@H]2O)[C@H](O)[C@@H](O)[C@@H]1O`, the Potency result in assay [1], in assay [2], in assay [3], in assay [4] and in assay [6] was “inactive” in each case. Moreover, the Potency in assay [5] was 4620 nM (active).
For the compound `O=C(C(c1ccccc1)c1ccccc1)N1CCN(CC(O)COc2cccc3ncccc23)CC1` (stereo unspecified), the Potency in assay [1] was 14.5 µM (active) and 20.9 µM (active). Moreover, the Potency entry in assay [2], in assay [3], in assay [4], in assay [5] and in assay [6] was “inactive” in each case.
Consider `CC[C@H](CO)Nc1nc(NCc2ccc(-c3ccccn3)cc2)c2ncn(C(C)C)c2n1`, for which, in assay [1], the Potency is 230 nM (active). Besides, the Potency result in assay [2], in assay [3], in assay [4], in assay [5] and in assay [6] was “inactive” in each case.
For the compound `CC1(C)CC[C@@]2(C(=O)O[C@@H]3O[C@H](CO)[C@@H](O)[C@H](O)[C@H]3O)C(C1)C1=CCC3[C@@]4(C)CC[C@@H](O[C@@H]5O[C@H](C(=O)O)[C@@H](O[C@@H]6OC[C@@H](O)[C@H](O)[C@H]6O)[C@H](O[C@@H]6OC[C@](O)(CO)[C@H]6O)[C@H]5O)C(C)(C)C4CC[C@@]3(C)[C@]1(C)C[C@H]2O` (stereo partly specified), the activity change, negative = cell killing in assay [1] is -88.4% [at 9.23 µM]. Besides, the Potency result in assay [2] and in assay [3] was “inactive” each time. Further, the outcome in assay [4] is “inactive [at 11.6 µM]”. Besides, the activity change, negative = thiol reactive in assay [5] is 54.8% [at 11.5 µM]. The activity, negative = inhibition in assay [6] is 1.29% [at 11.6 µM].
For the compound `C[C@@H]1O[C@@H](O[C@H]2[C@@H]3C=CO[C@@H](O[C@@H]4O[C@H](CO)[C@@H](O)[C@H](O)[C@H]4O)[C@@H]3[C@@]3(CO)O[C@@H]23)[C@H](OC(=O)/C=C/c2ccccc2)[C@H](O)[C@H]1O`, the Potency entry in assay [1], in assay [2], in assay [3], in assay [4] and in assay [6] was “inactive” each time. In assay [5], the Potency was 7930 nM (active).
For `COc1cc(C)c(C(=O)Oc2cc(C)c(C(=O)Oc3cc(C)c(C(=O)NC(C)C(=O)O)c(O)c3)c(O[C@@H]3O[C@H](CO)[C@@H](O)[C@H](O)[C@H]3OC(C)=O)c2)c(OC)c1` (stereo partly specified), the Potency entry in assay [1], in assay [2], in assay [3], in assay [4], in assay [5] and in assay [6] was “inactive” in each case.
`COc1cc(C(=O)NC2CCN(C)CC2)c(F)cc1Nc1ncc2c(n1)N(C1CCCC1)CC(F)(F)C(=O)N2C`: the Potency in assay [1] was 83.3 nM (active). In addition, the Potency result in assay [2], in assay [3], in assay [4], in assay [5] and in assay [6] was “inactive” each time.
Turning to `COC(=O)/C=C/C12COC(C)(C)C1C(O)C(OC(C)=O)C1(C)C2CCC2(C)C(c3ccoc3)OC(=O)C3OC321` (stereo unspecified), the Potency entry in assay [1], in assay [2], in assay [3], in assay [4], in assay [5] and in assay [6] was “inactive” in each case.
For the compound `COC(=O)C12C(=O)C(C)=C(O)C1(C)C(C)=CC1C3(CO)CCC(O)C(C)(C)C3CCC12C` (stereo unspecified), the Potency entry in assay [1], in assay [2], in assay [3], in assay [4], in assay [5] and in assay [6] was “inactive” in each case.
`CNC(=O)c1ccccc1Nc1cc(Nc2ccc(N3CCOCC3)cc2OC)ncc1C(F)(F)F`: the Potency in assay [1] is 2900 nM (active); in assay [5], 1500 nM (active). Moreover, the Potency entry in assay [2], in assay [3], in assay [4] and in assay [6] was “inactive” throughout.
For the compound `CC(=O)OC1C(c2ccccc2)CCC(c2ccccc2)C1OC(C)=O` (stereo unspecified), the Potency result in assay [1], in assay [2], in assay [3], in assay [4], in assay [5] and in assay [6] was “inactive” in each case.
Take `CC(=O)O[C@@H]1[C@@H](O)[C@H](O[C@H]2CC[C@]34C[C@]35CC[C@]3(C)[C@@H]([C@@]6(C)CC[C@@H](C(C)(C)O)O6)[C@@H](O)C[C@@]3(C)[C@@H]5C[C@H](O[C@@H]3O[C@H](CO)[C@@H](O)[C@H](O)[C@H]3O)[C@H]4C2(C)C)OC[C@H]1O`: the Potency entry in assay [1], in assay [2], in assay [3], in assay [4], in assay [5] and in assay [6] was “inactive” throughout.
